Legend:
Test in all cases: log2 ratio of Biotin-Ahx-Ub-VS probe labelling (fragment/DMSO); higher = less target engagement (more negative = stronger competition), active = hit call of the paper (q ≤ 0.05, log2 ratio ≤ -1)
Conditions in all cases: compound concentration: 200 uM; treatment time: 3 h
ALG13 = molecular target: T1, ALG13 (UniProt Q9NP73)
T1 sequence (whole entry): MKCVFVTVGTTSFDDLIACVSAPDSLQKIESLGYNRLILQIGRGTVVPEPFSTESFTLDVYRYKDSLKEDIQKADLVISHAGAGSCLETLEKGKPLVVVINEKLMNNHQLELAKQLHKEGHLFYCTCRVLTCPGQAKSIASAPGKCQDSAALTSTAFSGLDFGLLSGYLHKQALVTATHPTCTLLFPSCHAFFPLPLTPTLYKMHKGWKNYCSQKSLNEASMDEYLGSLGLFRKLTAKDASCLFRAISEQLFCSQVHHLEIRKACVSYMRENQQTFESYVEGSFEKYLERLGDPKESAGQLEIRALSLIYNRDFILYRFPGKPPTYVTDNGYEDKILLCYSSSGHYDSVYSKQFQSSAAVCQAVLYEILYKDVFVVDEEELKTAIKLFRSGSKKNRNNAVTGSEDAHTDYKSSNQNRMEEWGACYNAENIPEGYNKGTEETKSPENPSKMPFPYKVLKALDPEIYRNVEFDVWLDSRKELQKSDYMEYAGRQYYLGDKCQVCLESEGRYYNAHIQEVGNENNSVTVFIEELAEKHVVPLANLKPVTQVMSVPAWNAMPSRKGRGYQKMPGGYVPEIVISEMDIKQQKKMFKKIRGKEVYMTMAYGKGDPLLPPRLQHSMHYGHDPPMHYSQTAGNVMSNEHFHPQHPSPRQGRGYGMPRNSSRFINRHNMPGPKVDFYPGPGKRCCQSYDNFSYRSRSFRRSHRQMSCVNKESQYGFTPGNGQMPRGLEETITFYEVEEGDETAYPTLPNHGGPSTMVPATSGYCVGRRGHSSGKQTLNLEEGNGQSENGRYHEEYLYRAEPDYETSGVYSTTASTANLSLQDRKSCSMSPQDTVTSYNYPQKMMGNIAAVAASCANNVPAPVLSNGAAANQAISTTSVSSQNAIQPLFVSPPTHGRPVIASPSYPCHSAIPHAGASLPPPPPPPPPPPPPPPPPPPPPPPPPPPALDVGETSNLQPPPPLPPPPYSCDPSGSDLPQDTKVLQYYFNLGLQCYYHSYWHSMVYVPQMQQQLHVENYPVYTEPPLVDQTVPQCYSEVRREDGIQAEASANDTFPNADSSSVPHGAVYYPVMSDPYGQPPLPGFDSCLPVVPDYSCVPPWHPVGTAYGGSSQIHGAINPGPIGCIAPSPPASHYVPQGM
Outline: (§1)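 HEK293T lysate, 495 µg per sample in Tris/CHAPS/IGEPAL buffer with protease inhibitors, was treated in triplicate with fragment at 200 µM or vehicle for 3 h and then with Biotin-Ahx-Ub-VS at 0.5 µM final for 1 h. Labelled DUBs were NeutrAvidin-enriched, digested with LysC and trypsin, and run by diaPASEF LC-MS/MS. Spectronaut label-free quantities were global-median-normalised, and values are average log2 fragment/vehicle ratios by unpaired t-test on proteins with ≥2 unique peptides.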

ATXN3 = ATXN3 (UniProt P54252)
Outline: as §1

BAP1 = molecular target: T2, BAP1 (UniProt Q92560)
T2 sequence (whole entry): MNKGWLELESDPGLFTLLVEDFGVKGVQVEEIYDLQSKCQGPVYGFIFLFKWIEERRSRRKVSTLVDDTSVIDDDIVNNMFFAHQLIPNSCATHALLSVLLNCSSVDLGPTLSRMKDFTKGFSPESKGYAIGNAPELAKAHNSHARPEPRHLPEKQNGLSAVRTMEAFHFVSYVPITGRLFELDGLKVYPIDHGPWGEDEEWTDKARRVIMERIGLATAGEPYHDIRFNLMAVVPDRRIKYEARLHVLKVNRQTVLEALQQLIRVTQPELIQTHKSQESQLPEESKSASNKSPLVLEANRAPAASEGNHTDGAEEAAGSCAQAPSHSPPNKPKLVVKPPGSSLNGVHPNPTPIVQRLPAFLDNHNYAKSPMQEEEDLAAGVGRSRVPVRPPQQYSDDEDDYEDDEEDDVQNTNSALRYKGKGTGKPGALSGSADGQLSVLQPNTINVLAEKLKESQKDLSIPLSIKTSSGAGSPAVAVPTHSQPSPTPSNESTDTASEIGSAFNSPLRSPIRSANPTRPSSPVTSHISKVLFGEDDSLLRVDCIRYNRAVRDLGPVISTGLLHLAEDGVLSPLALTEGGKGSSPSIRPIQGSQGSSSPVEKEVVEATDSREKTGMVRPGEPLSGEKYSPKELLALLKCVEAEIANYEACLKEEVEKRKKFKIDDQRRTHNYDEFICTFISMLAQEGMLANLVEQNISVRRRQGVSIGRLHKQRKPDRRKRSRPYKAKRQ
Outline: as §1

EIF3F = EIF3F (UniProt O00303)
Outline: as §1

EIF3H = EIF3H (UniProt O15372)
Outline: as §1

FAM105A = molecular target: T3, FAM105A (UniProt Q9NUU6)
T3 sequence (whole entry): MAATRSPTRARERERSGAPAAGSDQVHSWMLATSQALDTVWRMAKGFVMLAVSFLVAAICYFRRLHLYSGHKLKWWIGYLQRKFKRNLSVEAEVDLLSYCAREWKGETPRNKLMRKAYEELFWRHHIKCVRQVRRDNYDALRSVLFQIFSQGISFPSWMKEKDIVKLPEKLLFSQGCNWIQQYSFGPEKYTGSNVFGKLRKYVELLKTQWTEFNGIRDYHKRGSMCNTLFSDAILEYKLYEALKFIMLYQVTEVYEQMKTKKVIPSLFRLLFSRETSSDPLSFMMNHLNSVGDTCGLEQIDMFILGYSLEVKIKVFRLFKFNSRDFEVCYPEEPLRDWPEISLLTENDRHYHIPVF
Outline: as §1

OTUB1 = OTUB1 (UniProt Q96FW1)
Outline: as §1

OTUD4 = molecular target: T4, OTUD4 (UniProt Q01804)
T4 sequence (whole entry): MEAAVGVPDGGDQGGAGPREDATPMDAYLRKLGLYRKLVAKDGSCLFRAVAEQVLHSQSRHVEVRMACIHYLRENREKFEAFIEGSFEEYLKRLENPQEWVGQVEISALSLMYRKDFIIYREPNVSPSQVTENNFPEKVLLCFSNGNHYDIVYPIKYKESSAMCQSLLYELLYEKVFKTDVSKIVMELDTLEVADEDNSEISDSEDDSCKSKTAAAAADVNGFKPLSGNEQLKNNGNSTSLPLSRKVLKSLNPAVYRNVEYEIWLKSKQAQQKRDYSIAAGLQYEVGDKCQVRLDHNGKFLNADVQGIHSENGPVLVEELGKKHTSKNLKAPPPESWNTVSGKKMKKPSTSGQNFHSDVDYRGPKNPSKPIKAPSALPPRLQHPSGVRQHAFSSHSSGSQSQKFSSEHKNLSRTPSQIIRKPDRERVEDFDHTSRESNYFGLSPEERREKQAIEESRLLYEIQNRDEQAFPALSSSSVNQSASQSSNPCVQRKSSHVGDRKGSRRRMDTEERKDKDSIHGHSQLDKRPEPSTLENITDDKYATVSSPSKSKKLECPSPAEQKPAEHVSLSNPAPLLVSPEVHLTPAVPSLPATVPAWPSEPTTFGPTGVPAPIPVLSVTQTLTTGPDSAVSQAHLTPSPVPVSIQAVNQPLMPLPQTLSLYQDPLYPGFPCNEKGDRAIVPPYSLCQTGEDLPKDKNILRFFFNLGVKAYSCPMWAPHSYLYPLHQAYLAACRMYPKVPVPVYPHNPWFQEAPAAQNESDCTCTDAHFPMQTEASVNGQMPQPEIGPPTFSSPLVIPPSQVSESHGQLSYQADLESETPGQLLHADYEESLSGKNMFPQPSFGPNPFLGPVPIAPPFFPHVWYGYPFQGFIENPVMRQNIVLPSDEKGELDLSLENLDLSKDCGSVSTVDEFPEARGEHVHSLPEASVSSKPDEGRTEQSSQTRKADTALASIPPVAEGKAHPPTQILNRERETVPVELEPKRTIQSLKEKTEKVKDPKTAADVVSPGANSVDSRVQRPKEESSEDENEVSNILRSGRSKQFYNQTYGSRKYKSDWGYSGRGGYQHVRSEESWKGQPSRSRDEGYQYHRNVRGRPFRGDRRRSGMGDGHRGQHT
Outline: as §1

OTUD5 = molecular target: T5, OTUD5 (UniProt Q96G74)
T5 sequence (whole entry): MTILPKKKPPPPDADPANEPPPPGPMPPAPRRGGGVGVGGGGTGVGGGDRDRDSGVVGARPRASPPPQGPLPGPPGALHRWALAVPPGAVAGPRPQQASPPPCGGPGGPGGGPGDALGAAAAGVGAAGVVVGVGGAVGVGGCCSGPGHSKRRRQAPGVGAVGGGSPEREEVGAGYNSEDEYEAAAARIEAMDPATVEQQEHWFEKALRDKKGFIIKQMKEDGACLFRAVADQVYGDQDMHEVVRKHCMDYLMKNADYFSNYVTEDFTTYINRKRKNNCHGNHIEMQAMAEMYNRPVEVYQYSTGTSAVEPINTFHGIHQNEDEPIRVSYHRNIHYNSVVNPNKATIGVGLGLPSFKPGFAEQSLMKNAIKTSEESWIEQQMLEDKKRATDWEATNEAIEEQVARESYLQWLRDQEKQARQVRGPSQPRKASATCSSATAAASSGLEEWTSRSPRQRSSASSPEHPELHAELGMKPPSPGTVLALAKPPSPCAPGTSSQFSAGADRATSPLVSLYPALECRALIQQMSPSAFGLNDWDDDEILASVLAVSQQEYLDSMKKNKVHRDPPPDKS
Outline: as §1

Measured: log2 ratio of Biotin-Ahx-Ub-VS probe labelling

Chain of OTUB1 (Q96FW1 whole entry): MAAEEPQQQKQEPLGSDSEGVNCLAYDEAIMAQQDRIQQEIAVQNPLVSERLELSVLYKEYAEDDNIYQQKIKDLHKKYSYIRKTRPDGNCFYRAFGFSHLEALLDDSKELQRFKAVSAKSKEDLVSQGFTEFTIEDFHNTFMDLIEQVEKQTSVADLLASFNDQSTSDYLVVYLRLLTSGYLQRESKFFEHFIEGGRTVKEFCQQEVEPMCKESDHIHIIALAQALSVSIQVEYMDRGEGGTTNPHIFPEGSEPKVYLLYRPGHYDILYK
Chain of EIF3F (O00303 whole entry): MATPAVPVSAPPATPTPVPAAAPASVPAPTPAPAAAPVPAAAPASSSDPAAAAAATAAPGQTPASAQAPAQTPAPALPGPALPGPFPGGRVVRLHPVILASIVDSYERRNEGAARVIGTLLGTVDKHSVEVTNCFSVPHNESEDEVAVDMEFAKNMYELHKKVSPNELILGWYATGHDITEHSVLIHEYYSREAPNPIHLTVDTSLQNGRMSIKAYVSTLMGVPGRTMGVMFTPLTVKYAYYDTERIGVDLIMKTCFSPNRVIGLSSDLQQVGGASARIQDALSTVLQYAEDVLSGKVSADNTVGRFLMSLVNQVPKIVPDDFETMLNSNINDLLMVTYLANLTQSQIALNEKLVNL
Chain of EIF3H (O15372 whole entry): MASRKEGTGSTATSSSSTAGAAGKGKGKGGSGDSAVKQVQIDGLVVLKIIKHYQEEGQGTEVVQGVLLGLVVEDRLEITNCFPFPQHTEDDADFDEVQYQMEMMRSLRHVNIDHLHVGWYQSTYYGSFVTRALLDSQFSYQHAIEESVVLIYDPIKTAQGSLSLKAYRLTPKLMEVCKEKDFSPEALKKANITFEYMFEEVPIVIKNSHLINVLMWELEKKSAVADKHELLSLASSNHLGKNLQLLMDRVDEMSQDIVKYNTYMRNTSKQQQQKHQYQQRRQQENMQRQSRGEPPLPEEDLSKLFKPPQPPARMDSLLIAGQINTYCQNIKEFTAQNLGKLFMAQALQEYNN
Chain of ATXN3 (P54252 whole entry): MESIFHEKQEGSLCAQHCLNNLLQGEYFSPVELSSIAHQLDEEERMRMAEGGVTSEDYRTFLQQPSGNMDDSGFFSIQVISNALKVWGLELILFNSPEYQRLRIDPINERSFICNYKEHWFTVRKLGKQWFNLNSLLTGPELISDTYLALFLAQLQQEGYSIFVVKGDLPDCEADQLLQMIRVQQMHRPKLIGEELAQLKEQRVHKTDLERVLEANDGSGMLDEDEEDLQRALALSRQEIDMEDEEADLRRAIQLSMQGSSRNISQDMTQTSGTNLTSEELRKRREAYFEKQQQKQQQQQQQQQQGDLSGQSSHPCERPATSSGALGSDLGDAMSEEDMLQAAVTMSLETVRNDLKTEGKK

O=C(CCl)Nc1ccc(N2CCCC2=O)cc1
active: BAP1 -3.73
inactive: ALG13 0.0794 | ATXN3 0.0787 | EIF3F -0.125 | EIF3H 0.315 | FAM105A 0.0919 | OTUB1 -0.351 | OTUD4 0.0281 | OTUD5 -0.504

From the supplement of paper PMC11732987, “Enantioselective OTUD7B fragment discovery through chemoproteomics screening and high-throughput optimisation” (Communications Chemistry, 2025)
